Several values for one entry are separate records, joined by “and”; a condition that tells them apart may be missing. Equal entries are not always repeated. Inconclusive results are not listed. Activity calls are given as the source filed them. Unless noted, no cut-off is given here; in the data, nearly all actives have AC50 up to about 30 µM.

Consider 20 compounds from PubChem BioAssay.

Assay [1] can be described thus: growth inhibition of DIPG glioma cells, dose response, cell-based, SU-DIPG-XIII, MIPE4.0, CellTiter-Glo, qHTS (AID 1347061; cut-off not given, nearly all actives have AC50 up to about 37 µM;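 note: cells exposed to compound for 48 hours before readout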). The note with it: SU-DIPG-XIII viability, CellTiter-Glo ATP luminescence.
Assay [2] can be described thus: growth inhibition of DIPG glioma cells, dose response, cell-based, JHH-DIPG-1, MIPE4.0, CellTiter-Glo, qHTS (AID 1347062; cut-off not given, nearly all actives have AC50 up to about 27 µM;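 for AC50: cells exposed to compound for two days before readout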). The note with it: JHH-DIPG-1 viability, CellTiter-Glo ATP luminescence.
Assay [3] can be described thus: growth inhibition of DIPG glioma cells, dose response, cell-based, SU-DIPG-IV, MIPE4.0, CellTiter-Glo, qHTS (AID 1347063).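 Note: compound exposure lasted 48 hours before the viability readout.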 Conditions: SU-DIPG-IV viability, CellTiter-Glo ATP luminescence. On the technique in general: ATP-based viability assays read luminescence as a measure of living cells.
The nature of assay [4]: SU-DIPG-VI glioma cell viability, MIPE4.0 library, CellTiter-Glo luminescence, qHTS (AID 1347066).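 Note: cells exposed to compound for 48 hours before readout.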 Conditions: CellTiter-Glo ATP luminescence.
Assay [5] can be described thus: sensitizers of A549 cells to miR-34 induction, primary screen, imaging, A549 dox-inducible miR-34, nuclei and caspase counts (AID 1347080;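 active = compounds whose cell count with miR-34 switched on is under 0.7 times the count with it off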). The note with it: A549 miR-34 inducible, Hoechst nuclei count, 48 h.
Assay [6] can be described thus: survival rescue of mitochondrial mutant cells in low glucose, primary screen, MELAS cybrids, Rieske KO mouse fibroblasts, CellTiter-Glo (AID 1508586;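 active = mean z-score across replicates of 1.96 or higher in either the MELAS or the Rieske mutant cell line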;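 note: z relative to plate mean and SD of compound and empty wells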).
Assay [7] is described as follows: JHH-DIPG-1 glioma cell viability, MIPE5.0 library, CellTiter-Glo luminescence, qHTS (AID 1347067; cut-off not given, nearly all actives have AC50 up to about 26 µM;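 note: cells exposed to compound for 48 hours before readout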). The note with it: JHH-DIPG-1 glioma viability, CellTiter-Glo ATP luminescence.
Assay [8] in a line: SU-DIPG-XXV glioma cell viability, MIPE5.0 library, qHTS (AID 1347068; cut-off not given, nearly all actives have IC50 up to about 30 µM;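 for IC50: cells exposed to compound for 48 hours before viability readout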). (In general: In qHTS, concentration-response curves come from the screen itself.)
A short description of assay [9]: modifiers of HSF1 nuclear foci, imaging, Selleck Cancer Library (AID 1347162; in the data active = plate-normalised HSF1 focus index below about 0.46). Conditions: human cells, at 10 µM; SSMD: measured here: HSF1 foci SSMD mean; cell count: measured here: cell number; plate-normalised HSF1 focus index: stronger effect = lower value.
A short description of assay [10]: growth inhibition of DIPG glioma cells, dose response, cell-based, SU-DIPG-XIII, MIPE5.0, CellTiter-Glo, qHTS (AID 1347064; cut-off not given, nearly all actives have AC50 up to about 23 µM;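 note: cells exposed to compound for 48 hours before the viability read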). The note with it: SU-DIPG-XIII viability, CellTiter-Glo ATP luminescence.
Assay [11] is described as follows: viability loss in pontine glioma line – cell-based, SU-DIPG-XXV, MIPE5.0, CellTiter-Glo, qHTS, dose response (AID 1347065; cut-off not given, nearly all actives have AC50 up to about 26 µM;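 note: cells exposed to compound for 48 hours before ATP readout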). The note with it: CellTiter-Glo ATP luminescence.
The mark [12] stands for this setting: stronger effect = lower value, cell number ratio, induced over uninduced.
The mark [13] stands for this setting: measured here: relative caspase fold change +Dox/-Dox.
The mark [14] stands for this setting: measured here: total cells with miR-34 induction, stronger effect = lower value.
Setting [15] is: measured here: total cells without miR-34 induction.
Setting [16] is: MELAS cybrid survival, CellTiter-Glo 48 h, stronger effect = higher value.
[17] abbreviates: Rieske KO mouse fibroblast survival, CellTiter-Glo 72 h.

Take `CCC[C@H]1C[C@H](C(=O)N[C@@H]([C@@H]2O[C@@H](SC)[C@@H](O)[C@@H](O)[C@H]2O)[C@H](C)Cl)N(C)C1`: the call in assay [1], in assay [2], in [3] and in [4] was inactive.

In the case of `C[C@H](NCc1ccc2c(c1)nc(NC(=O)c1ccc(-c3cn[nH]c3)s1)n2CCc1ccccc1)C(C)(C)C`, the half-maximal activity concentration (AC50) (commonly the concentration giving half of the maximal activity seen) was 2.96 µM (active) in assay [1], 1.05 µM (active) in assay [2], 1.32 µM (active) in assay [3] and 5.26 µM (active) in assay [4].

On to `CCCCCCCCCCCCCCCC(=O)OC[C@@H](NC(=O)C(Cl)Cl)[C@H](O)c1ccc([N+](=O)[O-])cc1`, for which the compound was called inactive in assay [1], in assay [2], in [3] and in assay [4].

As to `Cn1c(N2CCCCS2(=O)=O)nc(C(=O)NCc2ccc(F)cc2)c(O)c1=O`, the compound was called inactive in assay [1], in assay [2], in [3] and in assay [4]. The fold change was 0.915 (inactive) in [5] (setting [12]) and 0.973 in assay [5] (setting [13]). For the same compound, the figures for the cell count in assay [5] (setting [14]) and in assay [5] (setting [15]) were 7350 and 8040, respectively. Also, the z-score in assay [6] (setting [16]) is -0.418 (inactive); in [6] (setting [17]), 0.522.

As for `COC(=O)N[C@H](C(=O)N1CCC[C@H]1c1ncc(-c2ccc(-c3ccc(-c4cnc([C@@H]5CCCN5C(=O)[C@@H](NC(=O)OC)C(C)C)[nH]4)cc3)cc2)[nH]1)C(C)C`, the compound was classed as inactive in assay [1] and in [2]. Also, the values for the AC50 in assay [3] and in assay [7] were 26.4 µM (active) and 23.5 µM (active), respectively.

`C1=C/COCc2cc(ccc2OCCN2CCCC2)Nc2nccc(n2)-c2cccc(c2)OCC/1`: the AC50 is 14.8 µM (active) in assay [1], 4.18 µM (active) in assay [2], 2.35 µM (active) in [3] and 5.26 µM (active) in assay [4].

With `N=C1S/C(=C\c2ccc(-c3ccc4c(c3)C(=O)NC4=O)o2)C(=O)N1c1ccc(Br)cc1`, the result in assay [1], in assay [2], in [3], in assay [4] and in [8] was inactive.

With `N#CC[C@H](C1CCCC1)n1cc(-c2ncnc3[nH]ccc23)cn1`, the call in assay [1], in [2], in [3], in assay [4] and in assay [8] was inactive. In assay [9], the SSMD was 3.63. In assay [9], this compound yielded a cell count of 7430. The plate-normalised HSF1 focus index in [9] was 1.23 (inactive).

For the compound `O=C(O)C1=NC(C(=O)O)CC(/C=C/N2c3cc(O)c(OC4OC(CO)C(O)C(O)C4O)cc3CC2C(=O)O)=C1` (centres undefined), the compound was classed as inactive in [1], in assay [2], in assay [3] and in [4].

Take `Nc1nc2[nH]cc(CCc3ccc(C(=O)N[C@@H](CCC(=O)O)C(=O)O)cc3)c2c(=O)[nH]1`: the compound was called inactive in assay [1], in assay [2], in assay [3], in assay [4], in [7] and in assay [8]. The fold change in assay [5] (setting [12]) is 1.36 (inactive); in [5] (setting [13]), 0.473. Besides, the values for the cell count in assay [5] (setting [14]), in assay [5] (setting [15]) and in [9] were 3100, 2280 and 7280, respectively. This compound returned an SSMD in assay [9] of -2.05. For the same compound, the plate-normalised HSF1 focus index in assay [9] is 0.87 (inactive). The z-score in [6] (setting [16]) was -0.725 (inactive); in [6] (setting [17]), -0.391.

In the case of `CC(C)CN(C[C@@H](O)[C@H](Cc1ccccc1)NC(=O)O[C@H]1CO[C@H]2OCC[C@H]21)S(=O)(=O)c1ccc(N)cc1`, the AC50 is 20.9 µM (active) in [1] and 23.5 µM (active) in assay [4]. Moreover, the compound was called inactive in [2] and in assay [3]. The z-score in assay [6] (setting [16]) is 0.705 (inactive); in assay [6] (setting [17]), 0.765.

For `CC1(C)C(=O)N(CCN2CCC(C(=O)c3ccc(F)cc3)CC2)c2ccccc21`, the compound was classed as inactive in assay [1], in assay [2] and in [3]. In addition, the fold change is 0.986 (inactive) in assay [5] (setting [12]) and 1.27 in assay [5] (setting [13]). For the same compound, the cell count was found to be 7420 in assay [5] (setting [14]) and 7530 in assay [5] (setting [15]).

As for `O=C(Nc1cc2cc[nH]c2cn1)c1ccccc1`, the AC50 in [1] was 14.8 µM (active); in assay [2], 5.9 µM (active); in assay [3], 3.32 µM (active); in assay [4], 14.8 µM (active). Further, the fold change in [5] (setting [12]) is 0.982 (inactive); in [5] (setting [13]) it was 0.194. Besides, the figures for the cell count in [5] (setting [14]) and in [5] (setting [15]) were 8430 and 8590, respectively. The z-score is -0.697 (inactive) in assay [6] (setting [16]) and -2.76 in assay [6] (setting [17]).

`O=C(Nc1ncc(SCCN2CCCC2)s1)[C@]1(c2ccc(S(=O)(=O)C3CC3)cc2)C[C@H]1C1CCCCC1`: the call in assay [1] was inactive. Besides, the AC50 in [2] was 14.8 µM (active); in assay [10], 16.6 µM (active); in [11], 9.34 µM (active); in assay [4], 20.9 µM (active); in [7], 11.8 µM (active). Further, the half-inhibitory concentration (IC50) (in general, the midpoint of a concentration-inhibition curve) in [8] was 20.9 µM (active).

Take `C[N+]1(C)[C@@H]2CC(OC(=O)C(O)(c3cccs3)c3cccs3)C[C@H]1[C@@H]1O[C@@H]12` (some centres undefined): the call in [1], in assay [2], in assay [3] and in assay [4] was inactive. Besides, the fold change was 0.899 (inactive) in assay [5] (setting [12]) and 1.32 in assay [5] (setting [13]). The cell count came to 10300 in assay [5] (setting [14]) and 11500 in assay [5] (setting [15]). The results for the z-score in assay [6] (setting [16]) and in [6] (setting [17]) were -0.0486 (inactive) and -0.119, respectively.

Regarding `CC(O)C1C(=O)N2C(C(=O)O)=C(SC3CNC(C(=O)N(C)C)C3)C(C)C12` (centres undefined), the call in assay [1], in assay [2], in assay [3] and in [4] was inactive. Also, the fold change was 0.9 (inactive) and 0.956 (inactive) in assay [5] (setting [12]); 2.32 and 0.899 in assay [5] (setting [13]). In addition, the cell count in assay [5] (setting [14]) is 9280 and 7430; in assay [5] (setting [15]) it was 10300 and 7780. In addition, the z-score in assay [6] (setting [16]) is -0.432 (inactive); in assay [6] (setting [17]) it was 0.361.

As for `Cc1ccn(-c2ccc(-c3ncco3)cc2)c(=O)c1-c1ccc2nc(N)ncc2c1`, the outcome in assay [1], in [2], in [3], in assay [4] and in [7] was inactive.

Regarding `C=C1/C(=C/C=C2\CCCC3(C)[C@@H]([C@H](C)/C=C/C=C/C(O)(CC)CC)CC[C@@H]23)C[C@@H](O)C[C@@H]1O` (some centres undefined), the AC50 is 18.7 µM (active) in assay [1], 20.9 µM (active) in assay [2] and 16.6 µM (active) in assay [3]. In addition, in assay [8], the call was inactive.

Regarding `CC(C)C(=O)Oc1ccc(CO)cc1[C@H](CCN(C(C)C)C(C)C)c1ccccc1`, the outcome in [1], in assay [2], in assay [3] and in assay [4] was inactive.

In the case of `CC(=O)N1CCN(c2ccc(OCc3nn(C)c(C)c3-c3cccc4c(CCCOc5cccc6ccccc56)c(C(=O)O)n(Cc5cccnc5)c34)cc2)CC1`, the AC50 in assay [1] was 9.35 µM (active); in assay [2], 1.66 µM (active); in [3], 1.66 µM (active); in assay [4] it was 1.48 µM (active).
